# Measured values taken from PubChem BioAssay (Tox21).
# Several values for one entry are separate records, joined by “and”; a condition that tells them apart may be missing. Equal values may be shown once. A number with no mark means an inactive call. Records with an inconclusive call do not appear. Entries that show only a call come without a potency. Activity calls are given as the source filed them. Unless noted, calls follow the shape of the dose curve; as a rule, active = well fitted curve in the direction sought with a large enough effect in the repeat runs; inconclusive = weak or mixed curves; inactive = no such curve, though single readings can be large; an effect the other way counts as inactive or inconclusive.
# Columns and labels:
# [1] = qHTS assay to identify small molecule antagonists of the estrogen related receptor (ERR) signaling pathway - cell viability counter screen (AID 1224818);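 also: viability measured after 17.5 h of compound exposure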
# Method in brief: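 ERR reporter cells plated 6 h at 37 C/5% CO2, then compounds in DMSO pin-transferred and incubated 17.5 h at 37 C. Viability read as CellTiter-Fluor fluorescence after 30 min at 37 C.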
# [2] = qHTS assay to identify small molecule antagonists of the estrogen related receptor (ERR) signaling pathway (AID 1224819; also: nearly all actives have a fitted effect of over 50% in size; also: potency is read from the fitted curve at half-maximal effect)
# Method in brief: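 ERR reporter cells were plated at 2,000 cells/well and left 6 h at 37 C/5% CO2 before pin-tool transfer of compounds in DMSO. After 18 h at 37 C, One-Glo was added and luminescence was read 30 min later at room temperature.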
# [3] = qHTS assay to identify small molecule agonists of the estrogen related receptor (ERR) signaling pathway (AID 1224820)
# Method in brief: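 Cells: ERR line from NTP, 2,000/well. Pre-incubation 6 h, 37 C/5% CO2. Compound (DMSO) pin transfer, 18 h 37 C. One-Glo, 30 min RT, luminescence.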
# [4] = qHTS assay to identify small molecule antagonists of the estrogen related receptor signaling pathway with the pleiotropic PPARgamma coactivator (PGC) cell viability counter screen (AID 1224822; also: potency is read from the fitted curve at half-maximal effect)
# Method in brief: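 PGC/ERR cells were seeded at 2,000 cells/well, rested 6 h at 37 C/5% CO2, then given compounds in DMSO by pin tool and incubated 17.5 h at 37 C. Viability came from CellTiter-Fluor fluorescence after 30 min.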
# [5] = qHTS assay to identify small molecule agonists of the estrogen related receptor signaling pathway with the pleiotropic PPARgamma coactivator (PGC) (AID 1224823)
# Method in brief: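 Steps: plate PGC/ERR cells at 2,000 cells/well; incubate 6 h, 37 C/5% CO2; pin-transfer compounds (DMSO); incubate 18 h, 37 C; add One-Glo; 30 min RT; read luminescence.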
# [6] = system: estrogen-related receptor alpha (ERRalpha) with PGC-1alpha coactivator, human; test: qHTS assay to identify small molecule antagonists of the estrogen related receptor signaling pathway with the pleiotropic PPARgamma coactivator (PGC) (AID 1224821; calls by dose curve;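 also: lower luminescence signal means antagonism of PGC/ERR signalling; nearly all actives have a fitted effect of over 50% in size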)
# Method in brief: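 Luminescent read-out (One-Glo, 30 min at room temperature) following 18 h treatment of PGC/ERR cells at 37 C with compounds delivered in DMSO. Cells had settled 6 h at 37 C/5% CO2 before dosing.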
# [7] = qHTS assay to identify small molecule agonists of the estrogen related receptor (ERR) signaling pathway from Tox21 library (AID 1224849; calls by dose curve; also: nearly all actives have a fitted effect of over 15% in size); conditions: ERR reporter cell line, ONE-Glo luciferase, 18 h
# Method in brief: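 ERR reporter cell line (NTP) seeded, rested 6 h at 37 C/5% CO2, then pinned with Tox21 compounds in DMSO. After 18 h at 37 C, ONE-Glo luciferase luminescence was read following 30 min at room temperature.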
# [8] = target: Acetylcholinesterase (Homo sapiens) (UniProt P22303); test: Acetylcholinesterase (AChE) small molecule antagonists: colormetric cell-based qHTS assay (AID 1347395; calls by dose curve; also: nearly all actives have a fitted effect of over 30% in size)
# Method in brief: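 In this cell-based qHTS, attached SH-SY5Y cells were treated with test chemicals for 30 min, after which acetylthiocholine hydrolysis was followed by DTNB colour development over 90 min at 37 C.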
# [9] = target: Acetylcholinesterase (Homo sapiens) (UniProt P22303); test: Acetylcholinesterase (AChE) small molecule antagonists: enzyme-based qHTS assay (AID 1347397; calls by dose curve; also: nearly all actives have a fitted effect of over 55% in size); conditions: Potency: AChE enzyme activity inhibition; outcome: AChE enzyme activity inhibition
# Method in brief: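 Human recombinant acetylcholinesterase; substrate acetylthiocholine; thiocholine quantified with DTNB (colorimetric). Compound preincubation 30 min RT; reaction 10 min RT.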
# [10] = target: Acetylcholinesterase (Homo sapiens) (UniProt P22303); test: Acetylcholinesterase (AChE) small molecule antagonists: fluorescence cell-based qHTS assay (AID 1347398; calls by dose curve; also: nearly all actives have a fitted effect of over 50% in size); conditions: Potency: AChE activity; outcome: AChE activity
# Method in brief: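 Thiocholine generated from acetylthiocholine by SH-SY5Y cell AChE is detected with Thiolite Green (Ex/Em 490/520 nm) after 40 min at room temperature, following 30 min compound pretreatment at 37 C.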
# [11] = target: Acetylcholinesterase (Homo sapiens) (UniProt P22303); test: Acetylcholinesterase (AChE) small molecule antagonists: enzyme-based qHTS assay with human liver microsomes (AID 1347399; calls by dose curve; also: nearly all actives have a fitted effect of over 60% in size); conditions: Potency: qHTS inhibition; outcome: qHTS inhibition
# Method in brief: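 Recombinant human AChE (50 mU/mL in the enzyme mix) and human liver microsomes (0.25 mg/mL final) were preincubated with compound and NADPH (0.25 mg/mL final) for 30 min at 37 C. Acetylthiocholine/DTNB was then added; thiocholine was read colorimetrically after 10 min at room temperature.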
# Sequence of Acetylcholinesterase (Homo sapiens) (P22303 whole entry, looked up): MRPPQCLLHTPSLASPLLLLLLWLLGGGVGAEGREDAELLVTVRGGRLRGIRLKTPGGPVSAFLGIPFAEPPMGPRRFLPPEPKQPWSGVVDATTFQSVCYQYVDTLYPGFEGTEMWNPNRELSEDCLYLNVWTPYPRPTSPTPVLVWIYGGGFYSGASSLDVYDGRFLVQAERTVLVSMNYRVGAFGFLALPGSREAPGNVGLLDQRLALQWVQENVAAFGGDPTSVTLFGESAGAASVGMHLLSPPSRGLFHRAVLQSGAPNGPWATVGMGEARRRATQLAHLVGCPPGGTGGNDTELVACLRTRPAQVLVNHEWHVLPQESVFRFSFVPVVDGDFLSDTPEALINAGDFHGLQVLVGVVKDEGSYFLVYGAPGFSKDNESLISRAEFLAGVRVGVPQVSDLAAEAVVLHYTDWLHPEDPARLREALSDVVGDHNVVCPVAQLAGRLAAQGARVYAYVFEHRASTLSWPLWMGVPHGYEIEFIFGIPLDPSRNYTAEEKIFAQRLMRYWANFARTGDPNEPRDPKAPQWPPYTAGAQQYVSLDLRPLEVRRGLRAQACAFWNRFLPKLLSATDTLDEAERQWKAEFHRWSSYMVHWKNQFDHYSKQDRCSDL
smiles,measurement,setting,value
CC[C@@]1(O)C(=O)OCc2c1cc1n(c2=O)Cc2cc3ccccc3nc2-1,Potency,[1],inactive
same,Potency,[2],0.123 µM (active)
same,Potency,[3],inactive
same,Potency,[4],inactive
same,Potency,[5],inactive
CCOC(=O)c1ncn2c1[C@@H]1CCCN1C(=O)c1cc(OC)ccc1-2,Potency,[1],inactive
same,Potency,[2],inactive
same,Potency,[3],inactive
same,Potency,[4],inactive
same,Potency,[5],inactive
C[C@H](N)Cc1cccc(C(F)(F)F)c1,Potency,[1],inactive
same,Potency,[2],inactive
same,Potency,[3],inactive
same,Potency,[6],inactive
same,Potency,[4],inactive
same,Potency,[5],inactive
COc1ccc(OC)c(C(O)C(C)N)c1 (stereo not given),Potency,[1],inactive
same,Potency,[2],inactive
same,Potency,[3],inactive
same,Potency,[6],inactive
same,Potency,[4],inactive
same,Potency,[5],inactive
CC(N)[C@H](O)c1ccc(O)c(O)c1 (stereo not given in full),Potency,[1],inactive
same,Potency,[2],inactive
same,Potency,[3],inactive
same,Potency,[6],inactive
same,Potency,[5],inactive
CCCCc1ccc(C(=O)O)nc1,Potency,[1],inactive
same,Potency,[2],inactive
same,Potency,[3],inactive
same,Potency,[6],inactive
same,Potency,[5],inactive
CC(C)(C)OC(=O)NC1[C@H]2CNC[C@@H]12 (stereo not given in full),Potency,[1],inactive
same,Potency,[2],inactive
same,Potency,[3],inactive
same,Potency,[4],20.3 µM (active)
same,Potency,[5],inactive
CCn1cc(C(=O)O)c(=O)c2ccc(C)nc21,Potency,[1],inactive
same,Potency,[2],inactive
same,Potency,[3],inactive
same,Potency,[6],inactive
same,Potency,[4],inactive
same,Potency,[5],inactive
same,"activity change, positive = activation",[7]; at 42.5 µM (top of the series),4.67%
same,"activity change, positive = activation",[7]; at 92.4 µM (top of the series),4.5% and 0.305%
same,Potency,[8],inactive
same,Potency,[9],inactive
same,Potency,[10],inactive
O=C(Cc1ccc(Cl)c(Cl)c1)N1CCCCC1CN1CCCC1 (stereo not given),Potency,[1],inactive
same,Potency,[2],inactive
same,Potency,[3],inactive
same,Potency,[6],inactive
same,Potency,[5],inactive
NCCc1ccc(S(=O)(=O)F)cc1,Potency,[1],inactive
same,Potency,[2],inactive
same,Potency,[3],inactive
same,Potency,[6],inactive
same,Potency,[5],inactive
CC(N)C(=O)OC(C)(C)Cc1ccc(Cl)cc1 (stereo not given),Potency,[1],inactive
same,Potency,[2],inactive
same,Potency,[3],inactive
same,Potency,[6],inactive
same,Potency,[4],inactive
same,Potency,[5],inactive
same,"activity change, positive = activation",[7]; at 92.4 µM (top of the series) unless noted,8.82% [at 42.5 µM]
same,Potency,[8],inactive
same,Potency,[9],inactive
same,Potency,[10],inactive
same,Potency,[11],inactive
C[N+](C)(C)CC#CCN1CCCC1=O,Potency,[1],inactive
same,Potency,[2],inactive
same,Potency,[3],inactive
same,Potency,[6],inactive
same,Potency,[5],inactive
O=C1CCCN1CC#CCN1CCCC1,Potency,[1],inactive
same,Potency,[2],inactive
same,Potency,[3],inactive
same,Potency,[4],inactive
same,Potency,[5],inactive
S=C(NC1CCCCC1)N1CCC(c2cnc[nH]2)CC1,Potency,[1],inactive
same,Potency,[2],inactive
same,Potency,[3],inactive
same,Potency,[6],inactive
same,Potency,[5],inactive
CN1CCC(c2c[nH]c3ccc(O)cc23)CC1,Potency,[1],inactive
same,Potency,[2],inactive
same,Potency,[3],inactive
same,Potency,[6],inactive
same,Potency,[4],inactive
same,Potency,[5],inactive
CC(N)c1cccc(Cl)c1Cl (stereo not given),Potency,[1],inactive
same,Potency,[2],inactive
same,Potency,[3],inactive
same,Potency,[4],inactive
same,Potency,[5],inactive
CC(Cc1ccc(OCC(=O)O)cc1)NCC(O)c1cccc(Cl)c1 (stereo not given),Potency,[1],inactive
same,Potency,[2],inactive
same,Potency,[3],inactive
same,Potency,[4],inactive
same,Potency,[5],inactive
